Results on 50 compounds are retold here after the supplement of paper PMC12340641.

The structures appear in SMILES notation. Over roughly 1,000 compounds, “relative growth recovery (pomalidomide 10 uM = 100%, DMSO = 0%)” has its median near -1.6; the highest 2% begin near 21. For the sample, the highest values were picked, then their nearest neighbours and some compounds at random.

This assay relates to HEK293FT dCK*-IKZF1. Nature of the assay: relative growth recovery (pomalidomide 10 uM = 100%, DMSO = 0%); higher = more growth rescue (IKZF1 fusion degradation). The following applies: compound concentration: 5 uM; AraC concentration: 0.3 uM; overnight pretreatment + 4 days AraC. As for the experimental part:
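Growth recovery screen of the molecular-glue-like (Specs) library. HEK293FT cells expressing a dCK*-IKZF1 fusion (primary) or dCK* alone (counter) were pretreated overnight with compound at 5 uM, then given 0.3 uM AraC for 4 days. Hoechst nuclei were counted by imaging. Primary: normalised to pomalidomide (100%) and DMSO (0%), mean of 2 replicates. Counter: normalised to no-AraC (100%) and AraC+DMSO (0%), single replicate.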
On to `CCCc1cnc(Nc2cccc(C3CCN(C(=O)C4CCCCN4C(=O)CN(C)C)CC3)n2)s1` (stereo not given), for which the relative growth recovery was -2.86%.

`Cn1nccc1/C=C/C(=O)N1CCCC(c2cc3ccccc3c(Nc3nccs3)n2)C1` (stereo not given): the relative growth recovery was found to be -10.2%.

For the compound `Cc1ccc(Oc2ccc(N3C(=O)c4ccc(Oc5ccc(N)cc5)cc4C3=O)cc2)cc1C`, the relative growth recovery came out at -8.53%.

Take `Cc1csc(Nc2cccc(C3CN(C(=O)COc4c(C)cccc4C)CCO3)n2)n1` (stereo not given): the relative growth recovery turned out to be 22.3%.

Take `CN1CCN(CC(=O)N2CCC(c3cccc(Nc4ncc(-c5ccccc5)s4)n3)CC2)CC1`: the relative growth recovery is -17.9%.

As to `Cc1csc(Nc2cccc(C3CCCN3C(=O)c3ccc4[nH]c(C(C)C)nc4c3)n2)n1` (stereo not given), the relative growth recovery worked out at 36.3%.

Turning to `O=C1CCC(N2C(=O)c3ccc(C(=O)O)cc3C2=O)C(=O)N1` (stereo not given), the relative growth recovery stood at -0.47%.

For `Cc1cnc(Nc2cccc(C3CCCN3C(=O)CCCc3ccc(F)cc3)n2)s1` (stereo not given), the relative growth recovery is 0.955%.

As to `Cc1cnc(Nc2cccc(C3CN(C(=O)CC4CCCCC4)CCO3)n2)s1` (stereo not given), the relative growth recovery was found to be -11.7%.

In the case of `O=[N+]([O-])c1ccc(S(=O)(=O)Nc2ccc(Cl)cn2)cc1`, the relative growth recovery amounted to -4.66%.

As to `Cc1ccc2[nH]nc(C(=O)N3CCCC3c3cccc(Nc4nc(C)cs4)n3)c2c1` (stereo not given), the relative growth recovery stood at -0.105%.

As for `COc1ccc(C(=O)Nc2ccc(S(=O)(=O)Nc3cc(OC)nc(OC)n3)cc2)c(OC)c1`, the relative growth recovery is 3.94%.

For `Cc1ccc(Nc2nc(C3CCCN(C(=O)/C=C/c4csc(C)n4)C3)cs2)nc1` (stereo not given), the relative growth recovery stood at 31.5%.

Take `Cc1ccnc(NS(=O)(=O)c2ccc(NS(=O)(=O)c3ccc(F)cc3)cc2)n1`: the relative growth recovery is -0.59%.

For `Cc1csc(Nc2cccc(C3CCCN3C(=O)c3ccc4c(c3)CCCN4C)n2)n1` (stereo not given), the relative growth recovery was found to be 7.5%.

Turning to `COc1cc(NS(=O)(=O)c2ccc(NC(=O)C3CC3)cc2)nc(OC)n1`, the relative growth recovery is -1.71%.

As for `Cc1cc(NS(=O)(=O)c2ccc(NC(=O)c3cccnc3)cc2)nc(C)n1`, the relative growth recovery worked out at 1.28%.

In the case of `O=C(Nc1ccc(S(=O)(=O)Nc2ncccn2)cc1)C(F)(F)F`, the relative growth recovery is 12.6%.

On to `Cc1csc(Nc2cccc(C3CCN(C(=O)c4nccc5ccccc45)CC3)n2)n1`, for which the relative growth recovery was -0.34%.

Consider `Cc1ccc(C)c(OCC(=O)Nc2ccc(S(=O)(=O)Nc3nc(C)cc(C)n3)cc2)c1`, for which the relative growth recovery is -2.19%.

As to `COc1ccccc1CCC(=O)N1CCOC(c2cccc(Nc3ncc(C)s3)n2)C1` (stereo not given), the relative growth recovery is 10.8%.

For the compound `CC(=O)Nc1cccc(Oc2ccc3c(c2)C(=O)N(c2ccc(OC(C)=O)cc2)C3=O)c1`, the relative growth recovery was -2.76%.

For `COCC(=O)N1CCCC1c1cccc(Nc2nc(C)cs2)n1` (stereo not given), the relative growth recovery is -7.27%.

In the case of `Cc1ccc(Nc2nc(-c3sc(NC(=O)c4ccccc4)nc3C)cs2)nc1`, the relative growth recovery turned out to be 111%.

Regarding `Cc1cc(C)nc(NS(=O)(=O)c2ccc(NC(=S)NC(=O)/C=C/c3ccccc3)cc2)n1`, the relative growth recovery was -1.71%.

As to `Cc1ccc2[nH]c3nc(SCC(=O)Nc4ccc(F)cc4)nnc3c2c1`, the relative growth recovery was -0.35%.

As to `Cc1cc(C)c(C(=O)Nc2ccc(S(=O)(=O)Nc3cc(C)nc(C)n3)cc2)c(C)c1`, the relative growth recovery came out at -1.16%.

For `Cc1nc(Nc2cccc(C3CN(C(=O)CCc4c(C)n[nH]c4C)CCO3)n2)sc1C` (stereo not given), the relative growth recovery is -0.835%.

Turning to `Cc1ccc(OCC(=O)Nc2ccc(S(=O)(=O)Nc3nc(C)cc(C)n3)cc2)cc1`, the relative growth recovery is -1.25%.

Turning to `Cc1ccc(C)c2c1[nH]c1nc(SCC(=O)Nc3cccc(F)c3)nnc12`, the relative growth recovery stood at -2.81%.

In the case of `Cc1ccc(C(=O)Nc2ccc(S(=O)(=O)Nc3cc(C)nc(C)n3)cc2)cc1`, the relative growth recovery came to -1.57%.

Take `Cc1nn(C)c(C)c1/C=C/C(=O)N1CCC(c2cc3ccccc3c(Nc3nccs3)n2)CC1`: the relative growth recovery came to 51.1%.

`Cc1cnc(Nc2cccc(C3CCN(CC(=O)Nc4c(F)cccc4F)CC3)n2)s1`: the relative growth recovery is -13.4%.

`O=C(C1CCCCC1)N1CCOC(c2cccc(Nc3ncc(Cc4ccccc4)s3)n2)C1` (stereo not given): the relative growth recovery is 2.33%.

In the case of `Cc1csc(Nc2cccc(C3CCN(CC(=O)NCc4ccccn4)CC3)n2)n1`, the relative growth recovery worked out at -8.2%.

For the compound `Cc1ccnc(NS(=O)(=O)c2ccc(NC(=O)Cc3ccc(Cl)cc3)cc2)n1`, the relative growth recovery was 2.92%.

For the compound `Cc1csc(Nc2cccc(C3CN(C(=O)CCCc4ccc(F)cc4)CCO3)n2)n1` (stereo not given), the relative growth recovery amounted to 25.2%.

As to `O=C(/C=C/c1ccccc1)N1CCCC(c2csc(Nc3ccccn3)n2)C1` (stereo not given), the relative growth recovery was found to be 31.2%.

Consider `CC(=O)N1CCCCC1c1csc(Nc2ccccn2)n1` (stereo not given), for which the relative growth recovery is 1.36%.

For the compound `Cc1cnc(Nc2cccc(C3CN(C(=O)COc4ccccc4)CCO3)n2)s1` (stereo not given), the relative growth recovery is -5.58%.

Take `Cc1csc(Nc2cccc(C3CN(C(=O)CCOc4ccccc4C)CCO3)n2)n1` (stereo not given): the relative growth recovery worked out at 62.8%.

As to `O=C(O)CCCNc1cccc2c1C(=O)N(C1CCC(=O)NC1=O)C2=O` (stereo not given), the relative growth recovery is 3.32%.

For the compound `Cc1nc(/C=C/C(=O)N2CCC(c3cc4ccccc4c(Nc4nccs4)n3)CC2)cs1`, the relative growth recovery is -17.8%.

As to `O=C(C1CCCCC1)N1CCC(Cc2cccc(Nc3nccs3)n2)CC1`, the relative growth recovery was 4.47%.

`CCCOc1ccc(C(=O)Nc2ccc(S(=O)(=O)Nc3nc(C)cc(C)n3)cc2)cc1`: the relative growth recovery was -2.85%.

`COc1ccc(NS(=O)(=O)c2ccc(N)cc2)nn1`: the relative growth recovery came out at 3.75%.

As to `Cn1nccc1/C=C/C(=O)N1CCCC1c1csc(Nc2ccccn2)n1` (stereo not given), the relative growth recovery was 2.75%.

With `CCNc1nc(NCC)nc(NS(=O)(=O)c2ccc(N)cc2)n1`, the relative growth recovery was found to be 3.4%.

Turning to `Nc1ccc(Oc2ccc3c(c2)C(=O)N(c2ccccc2)C3=O)cc1`, the relative growth recovery was 2.54%.

As for `Cc1ccnc(NS(=O)(=O)c2ccc(NC(=O)c3ccc4c(c3)OCO4)cc2)n1`, the relative growth recovery was 0.925%.
